Experimental data: PubChem BioAssay (Tox21)
Values without a mark were called inactive. Results filed as inconclusive are left out. Where a call stands in place of a potency, no number is given. Active and inactive are the calls of the source. Unless noted, calls come from the whole dose curve.

Columns and labels:
[1] = Nuclear factor erythroid 2-related factor 2/antioxidant responsive element (Nrf2/ARE) small molecule agonists: luciferase reporter gene qHTS assay in human keratinocytes (AID 1919969); note: nearly all actives have a fitted effect of over 35% in size; note: potency is the fitted concentration of half-maximal effect
[2] = molecular target: KiSS-1 receptor (Homo sapiens) (UniProt Q969F8); experiment: Human kisspeptin (KISS1R) small molecule agonists, calcium flux assay in KISS1R-HEK293 cells (AID 1920064; active = well fitted activation curve with a large enough effect in the repeat runs)
Procedure, shortened: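 Triplicate 15-concentration series were applied to dye-loaded human KISS1R HEK293 cells, and agonist-evoked calcium fluorescence was captured for 3 min.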

[3] = G protein-coupled receptor (GPCR) small molecule agonists, calcium flux assay: HEK293 wild type cell line counter screen (AID 1920065)
Procedure, shortened: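 Non-specific calcium responders were flagged by adding DMSO-dissolved compounds to dye-loaded cells and reading 480/540 nm fluorescence each second for 3 min; ATP served as positive control.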

[4] = p53 small molecule agonists, cell-based qHTS assay with human liver microsomes (AID 1963577);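 note: p53 response element beta-lactamase reporter cells with liver microsomes plus NADPH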
Procedure, shortened: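 In this qHTS, p53 response-element beta-lactamase cells receive test compound together with a microsome/NADPH activating system (0.5 mg/mL final each) and are incubated 16 h at 37 C before LiveBLAzer fluorescence detection.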

[5] = p53 small molecule agonists, cell-based qHTS assay with rat liver microsomes (AID 1963578)
Procedure, shortened: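 Agonist mode in p53RE-bla reporter cells, with compounds co-incubated 16 h at 37 C alongside 0.5 mg/mL rat liver microsomes and 0.5 mg/mL NADPH (final), followed by a 2 h LiveBLAzer detection step.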

[6] = p53 small molecule agonists, cell-based qHTS assay with human liver microsomes: qHTS cell viability counter screen (AID 1963579); note: nearly all actives have a fitted effect of over 45% in size
Procedure, shortened: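 Metabolically activated exposure: compounds, human liver microsomes and NADPH (0.5 mg/mL final apiece) were added to p53RE-bla cells seeded 5 h earlier, left 16 h at 37 C, and then assessed for viability by CellTiter-Glo luminescence.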

[7] = p53 small molecule agonists, cell-based qHTS assay with rat liver microsomes: qHTS cell viability counter screen (AID 1963580); note: nearly all actives have a fitted effect of over 45% in size; note: potency is the fitted concentration of half-maximal effect
Procedure, shortened: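 Cytotoxicity counter screen: intracellular ATP read by CellTiter-Glo luminescence in the p53 reporter wells. HCT-116 p53RE-bla cells were treated for 16 h at 37 C alongside rat liver microsomes and NADPH, each 0.5 mg/mL final.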

[8] = molecular target: 5-hydroxytryptamine receptor 2A (Homo sapiens) (UniProt P28223); experiment: 5-hydroxytryptamine receptor 2A (HTR2A) small molecule antagonists, cell-based qHTS assay (AID 1963586); note: nearly all actives have a fitted effect of over 45% in size; note: potency is the fitted concentration of half-maximal effect
Procedure, shortened: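 CHO cells stably expressing human HTR2A were plated for 18 h at 37 C, then loaded with calcium dye for 1 h. Compounds were preincubated 5 min at room temperature before DOI (4 nM solution) was added. Kinetic fluorescence was read for 3 min.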

[9] = molecular target: 5-hydroxytryptamine receptor 2A (Homo sapiens) (UniProt P28223); experiment: 5-hydroxytryptamine receptor 2A (HTR2A) small molecule agonists, cell-based qHTS assay (AID 1963587); note: nearly all actives have a fitted effect of over 30% in size; note: potency is the fitted concentration of half-maximal effect
Procedure, shortened: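 Kinetic calcium-flux fluorescence (2 min, 1 sec intervals) after compound addition in agonist mode. HTR2A-CHO cells were cultured 18 h, then dye-loaded 1 h at 37 C.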

[10] = molecular target: Muscarinic acetylcholine receptor M1 (Homo sapiens) (UniProt P11229); experiment: Cholinergic receptor muscarinic 1 (CHRM1) small molecule antagonists, cell-based qHTS assay (AID 1963588); note: nearly all actives have a fitted effect of over 40% in size; note: potency is the fitted concentration of half-maximal effect
Procedure, shortened: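 Compounds were tested at 15 concentrations in three independent runs. Dye-loaded CHRM1-CHO cells were exposed 5 min at room temperature before stimulation by acetylcholine added at 50nM. Intracellular calcium was read kinetically on FDSS for 3 min.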

[11] = molecular target: Muscarinic acetylcholine receptor M1 (Homo sapiens) (UniProt P11229); experiment: Cholinergic receptor muscarinic 1 (CHRM1) small molecule agonists, cell-based qHTS assay (AID 1963589); note: nearly all actives have a fitted effect of over 35% in size
Procedure, shortened: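 qHTS, 15-point titration, 3 independent runs: compounds pin-transferred onto dye-loaded CHRM1-CHO cells (human M1), calcium fluorescence followed every second to detect agonism.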

[12] = cAMP Responsive Elements (CRE) small molecule agonists, cell-based qHTS assay (AID 1963590); note: potency is the fitted concentration of half-maximal effect
Procedure, shortened: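 Quantitative HTS for CRE agonists: HEK 293T CRE-bla cells, overnight plating, 3 h compound incubation at 37 C/5% CO2, then 2 h room-temperature LiveBLAzer B/G FRET substrate loading.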

[13] = molecular target: Beta-2 adrenergic receptor (Homo sapiens) (UniProt P07550); experiment: Adrenergic beta2 receptor (ADRB2) small molecule antagonists, cell-based qHTS assay (AID 1963592); note: series mostly up to about 92 µM; nearly all actives have a fitted effect of over 50% in size
Procedure, shortened: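 Assay format: CHO-ADRB2 cells, 18-20hr seeding at 37C/5% CO2, then compound plus 1nM isoproterenol agonist mix for 0.5hr RT. Homogeneous time-resolved fluorescence cAMP detection after 1hr, expressed as 665/615 nm ratio.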

[14] = molecular target: D(2) dopamine receptor (Homo sapiens) (UniProt P14416); experiment: Dopamine D2 receptor (DRD2) small molecule antagonists, cell-based qHTS assay (AID 1963595; active = well fitted inhibition curve with a large enough effect in the signal ratio in the repeat runs, with a control signal flat; the % refers to the signal ratio; note: potency is the fitted concentration of half-maximal effect)
Procedure, shortened: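 Cells were plated and grown for 24 h at 37 °C. Ro20-1724 (0.1 mM final) went in first, then compound for 10 min. NKH477 (200 nM) with quinpirole (12 nM) followed for 30 min at RT, then HTRF detection reagents for 1 h.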

[15] = molecular target: Gonadotropin-releasing hormone receptor (Homo sapiens) (UniProt P30968); experiment: Human gonadotropin-releasing hormone receptor (GnRHR) small molecule agonists, calcium flux assay in GnRHR-HEK293 cells (AID 1920063); note: nearly all actives have a fitted effect of over 35% in size; note: potency is the fitted concentration of half-maximal effect
Procedure, shortened: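 Calcium flux, agonist mode, human GnRHR stably integrated in HEK293; dye 1 h at 37 C before compound; Ex/Em=480/540 kinetic read, 3 min; 15 concentrations, triplicate.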

[16] = p53 small molecule agonists, cell-based qHTS assay: qHTS cell viability counter screen (AID 1963581); note: nearly all actives have a fitted effect of over 45% in size
Procedure, shortened: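 Multiplexed with the reporter read, a CellTiter-Glo step (30 min, room temperature) gauges ATP-based viability of HCT-116 p53RE-bla cells after 16 h compound incubation at 37 C.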

[17] = p53 small molecule agonists, cell-based qHTS assay (AID 1963582; active = well fitted activation curve with a large enough effect in the signal ratio in the repeat runs, not every such curve was filed as active; the % refers to the signal ratio; note: potency is the fitted concentration of half-maximal effect)
Procedure, shortened: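 Beta-lactamase reporter cells (p53RE-bla) treated with compounds for 16 h at 37 C; FRET substrate, 2 h, room temperature; fluorescence intensity.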

[18] = cAMP Responsive Elements (CRE) small molecule antagonists, cell-based qHTS assay (AID 1963591; active = well fitted inhibition curve with a large enough effect in the signal ratio in the repeat runs, not every such curve was filed as active; the % refers to the signal ratio; note: potency is the fitted concentration of half-maximal effect)
Procedure, shortened: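 Fluorescence intensity from cleaved LiveBLAzer B/G substrate (2 h, room temperature) quantified CRE-bla activity in HEK 293T cells exposed 3 h to compound with 0.25 uM final NKH477.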

[19] = molecular target: D(2) dopamine receptor (Homo sapiens) (UniProt P14416); experiment: Dopamine D2 receptor (DRD2) small molecule agonists, cell-based qHTS assay (AID 1963594); note: nearly all actives have a fitted effect of over 35% in size
Procedure, shortened: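 cAMP accumulation in DRD2-HEK293 cells measured by HTRF after 1 h detection; compounds added 10 min before NKH477 (200nM […]) forskolin-analogue stimulation, 30 min at room temperature, with Ro20-1724 present at 0.1 mM final.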

[20] = molecular target: Beta-2 adrenergic receptor (Homo sapiens) (UniProt P07550); experiment: Adrenergic beta2 receptor (ADRB2) small molecule agonists, cell-based qHTS assay (AID 1963593);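 note: CHO cells stably overexpressing human ADRB2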
Procedure, shortened: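 CHO cells stably over-expressing ADRB2 were plated overnight at 37C, then dosed with compounds plus a stimulation mix containing 100uM IBMX and 25uM Ro-20-1724 for 0.5hr at room temperature. cAMP was measured by HTRF competition, 1hr.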

Chain of Gonadotropin-releasing hormone receptor (Homo sapiens) (P30968 whole entry, looked up): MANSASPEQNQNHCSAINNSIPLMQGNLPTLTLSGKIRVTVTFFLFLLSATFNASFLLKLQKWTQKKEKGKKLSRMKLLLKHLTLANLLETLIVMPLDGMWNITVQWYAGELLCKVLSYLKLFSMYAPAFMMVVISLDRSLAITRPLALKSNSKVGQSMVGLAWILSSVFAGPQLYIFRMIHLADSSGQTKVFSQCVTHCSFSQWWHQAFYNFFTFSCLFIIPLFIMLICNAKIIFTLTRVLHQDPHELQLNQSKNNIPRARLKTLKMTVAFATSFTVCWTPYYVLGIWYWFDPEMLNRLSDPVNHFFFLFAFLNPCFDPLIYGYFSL
Chain of Beta-2 adrenergic receptor (Homo sapiens) (P07550 whole entry, looked up): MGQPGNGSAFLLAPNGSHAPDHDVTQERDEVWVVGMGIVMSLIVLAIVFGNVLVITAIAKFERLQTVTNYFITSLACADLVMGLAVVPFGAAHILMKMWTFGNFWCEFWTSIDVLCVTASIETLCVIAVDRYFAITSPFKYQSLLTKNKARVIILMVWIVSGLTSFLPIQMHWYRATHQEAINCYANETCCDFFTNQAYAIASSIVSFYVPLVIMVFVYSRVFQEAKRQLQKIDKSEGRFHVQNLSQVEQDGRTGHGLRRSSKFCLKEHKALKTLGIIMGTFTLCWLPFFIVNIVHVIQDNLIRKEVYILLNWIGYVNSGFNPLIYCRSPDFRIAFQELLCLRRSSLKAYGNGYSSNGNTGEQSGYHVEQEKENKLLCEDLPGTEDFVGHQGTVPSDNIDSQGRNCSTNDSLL
Chain of D(2) dopamine receptor (Homo sapiens) (P14416 whole entry, looked up): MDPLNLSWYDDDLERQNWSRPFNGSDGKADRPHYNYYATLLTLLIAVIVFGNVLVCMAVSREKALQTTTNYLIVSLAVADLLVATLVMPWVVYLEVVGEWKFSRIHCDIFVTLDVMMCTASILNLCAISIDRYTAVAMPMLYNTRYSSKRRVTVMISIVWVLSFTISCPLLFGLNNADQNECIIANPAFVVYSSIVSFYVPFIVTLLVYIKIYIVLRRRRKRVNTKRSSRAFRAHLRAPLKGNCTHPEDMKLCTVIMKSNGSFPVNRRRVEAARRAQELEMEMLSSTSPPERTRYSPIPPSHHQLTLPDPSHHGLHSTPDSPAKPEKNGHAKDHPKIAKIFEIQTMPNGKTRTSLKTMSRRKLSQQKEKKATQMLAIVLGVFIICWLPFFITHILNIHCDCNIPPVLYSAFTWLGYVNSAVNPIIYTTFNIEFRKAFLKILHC
Chain of 5-hydroxytryptamine receptor 2A (Homo sapiens) (P28223 whole entry, looked up): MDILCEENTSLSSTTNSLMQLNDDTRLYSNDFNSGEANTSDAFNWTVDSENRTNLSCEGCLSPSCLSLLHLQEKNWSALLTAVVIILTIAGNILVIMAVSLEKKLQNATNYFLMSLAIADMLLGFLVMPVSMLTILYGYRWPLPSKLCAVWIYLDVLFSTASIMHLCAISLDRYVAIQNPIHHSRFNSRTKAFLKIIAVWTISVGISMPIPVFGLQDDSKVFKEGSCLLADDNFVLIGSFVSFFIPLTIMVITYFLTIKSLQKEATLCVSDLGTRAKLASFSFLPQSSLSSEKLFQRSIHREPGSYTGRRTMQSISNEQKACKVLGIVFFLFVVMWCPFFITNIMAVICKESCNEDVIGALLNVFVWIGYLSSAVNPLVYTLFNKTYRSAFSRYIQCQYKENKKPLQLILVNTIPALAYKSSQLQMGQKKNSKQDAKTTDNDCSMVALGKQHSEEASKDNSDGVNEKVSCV
Chain of Muscarinic acetylcholine receptor M1 (Homo sapiens) (P11229 whole entry, looked up): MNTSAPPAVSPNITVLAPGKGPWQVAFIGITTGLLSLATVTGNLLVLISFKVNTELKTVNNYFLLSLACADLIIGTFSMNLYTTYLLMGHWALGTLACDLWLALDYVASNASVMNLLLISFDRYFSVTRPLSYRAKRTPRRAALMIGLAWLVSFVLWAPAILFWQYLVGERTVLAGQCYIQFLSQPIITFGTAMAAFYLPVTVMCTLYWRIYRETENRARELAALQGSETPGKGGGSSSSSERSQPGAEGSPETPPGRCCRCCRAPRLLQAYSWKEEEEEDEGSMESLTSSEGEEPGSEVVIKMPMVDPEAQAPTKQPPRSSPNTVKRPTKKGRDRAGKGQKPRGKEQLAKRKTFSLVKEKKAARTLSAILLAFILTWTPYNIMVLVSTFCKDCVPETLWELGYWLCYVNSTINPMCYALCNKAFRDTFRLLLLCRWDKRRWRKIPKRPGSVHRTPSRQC
Chain of KiSS-1 receptor (Homo sapiens) (Q969F8 whole entry, looked up): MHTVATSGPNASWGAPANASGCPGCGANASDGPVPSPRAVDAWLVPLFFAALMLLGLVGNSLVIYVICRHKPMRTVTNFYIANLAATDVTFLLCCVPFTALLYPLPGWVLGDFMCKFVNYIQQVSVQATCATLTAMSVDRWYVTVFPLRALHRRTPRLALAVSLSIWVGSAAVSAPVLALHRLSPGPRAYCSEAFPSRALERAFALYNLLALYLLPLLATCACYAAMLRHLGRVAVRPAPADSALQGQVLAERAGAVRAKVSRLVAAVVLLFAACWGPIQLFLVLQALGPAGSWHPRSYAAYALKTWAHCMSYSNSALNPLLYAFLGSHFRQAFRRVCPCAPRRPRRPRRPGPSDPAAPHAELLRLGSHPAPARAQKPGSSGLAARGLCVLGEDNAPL

Compound: CC(C)=CCNc1ncnc2c1ncn2[C@@H]1O[C@H](CO)[C@@H](O)[C@H]1O
- Potency [1]: 7.5 µM (active)
- Potency [2]: inactive
- Potency [3]: inactive
- Potency [4]: inactive
- Potency [5]: inactive
- Potency [6]: inactive
- Potency [7]: inactive
- Potency [8]: inactive
- Potency [9]: inactive
- Potency [10]: inactive
- Potency [11]: inactive
- Potency [12]: 11.9 µM (active)
- Potency [13]: inactive
- Potency [14]: 9.44 µM (active)

Compound: CCn1ccc(NS(=O)(=O)c2ccc(N)cc2)nc1=O
- Potency [1]: inactive
- Potency [15]: inactive
- Potency [3]: inactive
- Potency [5]: inactive
- Potency [7]: inactive
- Potency [16]: inactive
- Potency [17]: inactive
- Potency [10]: inactive
- Potency [11]: inactive
- Potency [12]: inactive
- Potency [18]: inactive
- Potency [13]: inactive
- Potency [14]: inactive

Compound: CN1CCC(Nc2ncc3ncnc(Nc4ccc(F)c(Cl)c4)c3n2)CC1
- Potency [1]: inactive
- Potency [15]: inactive
- Potency [3]: inactive
- Potency [6]: inactive
- Potency [7]: inactive
- Potency [8]: inactive
- Potency [10]: 8.18 µM (active)
- Potency [11]: inactive
- Potency [13]: inactive
- Potency [19]: inactive
- Potency [14]: inactive

Compound: CCCCCCCCNC(C)C(O)c1ccc(SC(C)C)cc1 (stereo not drawn)
- Potency [1]: inactive
- Potency [15]: 16.9 µM (active)
- Potency [3]: inactive
- Potency [4]: inactive
- Potency [5]: inactive
- Potency [6]: inactive
- Potency [7]: 19.9 µM (active)
- Potency [18]: 23.7 µM (active)
- Potency [19]: inactive
- Potency [14]: inactive

Compound: Nc1ccc2c(c1)CN1C(=O)c3ccccc3C1=N2
- Potency [1]: 0.13 µM (active)
- Potency [15]: 6.57 µM (active)
- activation [4]: 5.53% [at 13.5 µM]
- activity change, negative = cytotoxicity [6]: -28.3% [at 13.5 µM]
- activity change, negative = cytotoxicity [7]: -20.3% [at 13.5 µM]
- Potency [9]: 10.4 µM (active)
- activity, negative = inhibition [10]: 0.434% [at 12.6 µM]
- activity change, negative = inhibition [13]: -18.2% [at 19 µM]
- activation [20]: 25.8% [at 19 µM]

Compound: c1cc(OCC2CO2)cc(OCC2CO2)c1 (stereo not drawn)
- Potency [1]: 24.1 µM (active)
- Potency [15]: inactive
- Potency [3]: inactive
- Potency [4]: inactive
- Potency [5]: inactive
- Potency [7]: inactive
- Potency [8]: inactive
- Potency [10]: inactive
- Potency [11]: inactive
- Potency [13]: inactive
- Potency [19]: inactive
- Potency [14]: inactive

Compound: O=S(=O)(O)c1cc(S(=O)(=O)O)c2ccc3c(S(=O)(=O)O)cc(S(=O)(=O)O)c4ccc1c2c43
- activity, positive = activation [1]: -1.98% [at 19 µM]
- activity change [15]: 0.0619% [at 11.8 µM, active compounds read high]
- activation [3]: 0.205% [at 11.8 µM]
- activation [5]: -1.38% [at 13.6 µM]
- activity change, negative = cytotoxicity [6]: -2.1% [at 13.5 µM]
- activity change, negative = cytotoxicity [7]: 1.49% [at 13.5 µM]
- activity change, negative = cytotoxicity [16]: -29.1% [at 13.5 µM]
- activity, negative = inhibition [8]: -5.22% [at 12.7 µM]
- activation [9]: -0.138% [at 15.9 µM]
- activity, negative = inhibition [10]: -5.56% [at 12.6 µM]
- activation [11]: -0.115% [at 15.8 µM]
- activity change, negative = inhibition [18]: -8.72% [at 18.9 µM]
- activity change, negative = inhibition [13]: 1.38% [at 19 µM]
- activation [20]: -12.6% [at 19 µM]
- activation [19]: 0.241% [at 19 µM]
- activity change, negative = inhibition [14]: -2.86% [at 18.9 µM]

Compound: CC[N+](CC)(CC)CCOc1ccc(/C=C/c2ccccc2)cc1
- Potency [1]: inactive
- Potency [15]: inactive
- Potency [3]: inactive
- Potency [4]: inactive
- Potency [5]: inactive
- Potency [6]: inactive
- Potency [7]: inactive
- Potency [17]: inactive
- Potency [8]: 18.3 µM (active)
- Potency [9]: inactive
- Potency [10]: 1.16 µM (active)
- Potency [12]: inactive
- Potency [18]: inactive
- Potency [13]: inactive

Compound: O=C(OC[C@H]1O[C@@H](OC(=O)c2cc(O)c(O)c(OC(=O)c3cc(O)c(O)c(O)c3)c2)[C@H](OC(=O)c2cc(O)c(O)c(OC(=O)c3cc(O)c(O)c(O)c3)c2)[C@@H](OC(=O)c2cc(O)c(O)c(OC(=O)c3cc(O)c(O)c(O)c3)c2)[C@@H]1OC(=O)c1cc(O)c(O)c(OC(=O)c2cc(O)c(O)c(O)c2)c1)c1cc(O)c(O)c(OC(=O)c2cc(O)c(O)c(O)c2)c1
- activity, positive = activation [1]: -5.14% [at 19 µM]
- activation [2]: -0.551% [at 15.8 µM]
- activation [3]: 0.5% [at 11.8 µM]
- activation [4]: -11.4% [at 13.5 µM]
- activation [5]: -4% [at 13.6 µM]
- activity change, negative = cytotoxicity [6]: 8.38% [at 13.5 µM]
- activity change, negative = cytotoxicity [7]: 7.08% [at 13.5 µM]
- activity change, negative = cytotoxicity [16]: 16.3% [at 13.5 µM]
- Potency [17]: 11 µM (active)
